Our source for the outcome and AC50 values is PubChem BioAssay (EPA / NIEHS).

Read-out in experiment [1]: Urokinase-type plasminogen activator receptor (uPAR), PLAUR (gene 5329)
Briefly: BSK_BE3C_uPAR: BioMAP Diversity Plus: BE3C Assay for Urokinase-type plasminogen activator receptor (uPAR) Biomarker Activity (AID 2283039).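 On outcome: uPAR protein level measured by ELISA on the cells; cells exposed to compound for one day before measurement.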 Particulars: primary human bronchial epithelial cells; actives raise or lower the signal. The gist of the method: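 Chemically treated human bronchial epithelial cells (lung primary) are assayed for uPAR by ELISA after 24 h, with data fitted in both directions using DMSO as negative control.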

Read-out in experiment [2]: Interleukin-6 (IL6), IL6 (gene 3569)
The experiment can be described thus: BSK_CASM3C_IL6: BioMAP Diversity Plus: CASM3C Assay for Interleukin-6 (IL6) Biomarker Activity for (AID 2283040). The following applies: primary human coronary artery smooth muscle cells; actives raise or lower the signal.

Read-out in experiment [3]: Tissue plasminogen activator (tPA), PLAT (gene 5327)
The experiment can be described thus: BSK_BE3C_tPA: BioMAP Diversity Plus: BE3C Assay for Tissue plasminogen activator (tPA) Biomarker Activity (AID 2283041).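 On outcome: tPA level quantified by ELISA one day after compound addition.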 The following applies: primary human bronchial epithelial cells; actives raise or lower the signal. In a few lines: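 Using human lung primary bronchial epithelial cells, tPA was measured by ELISA 24 h after dosing; data fitted relative to DMSO.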

Read-out in experiment [4]: Interleukin-8 (IL8), CXCL8 (gene 3576)
Briefly: BSK_CASM3C_IL8: BioMAP Diversity Plus: CASM3C Assay for Interleukin-8 (IL8) Biomarker Activity (AID 2283042).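 Further: IL-8 protein level quantified by ELISA.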 The following applies: primary human coronary artery smooth muscle cells; actives raise or lower the signal.

Read-out in experiment [5]: Human Leukocyte Antigen - DR isotype (HLADR), HLA-DRA (gene 3122)
Briefly: BSK_CASM3C_HLADR: BioMAP Diversity Plus: CASM3C Assay for Human Leukocyte Antigen - DR isotype (HLADR) Biomarker Activity (AID 2283043).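 Further: cell-surface HLA-DR protein level quantified by ELISA.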 The following applies: primary human coronary artery smooth muscle cells; actives raise or lower the signal.

Read-out in experiment [6]: Macrophage colony-stimulating factor (MCSF), CSF1 (gene 1435)
Briefly: BSK_CASM3C_MCSF: BioMAP Diversity Plus: CASM3C Assay for Macrophage colony-stimulating factor (MCSF) Biomarker Activity (AID 2283044).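 Further: M-CSF protein amount quantified by ELISA after 24 h exposure.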 Particulars: primary human coronary artery smooth muscle cells; actives raise or lower the signal.

Read-out in experiment [7]: Low-density lipoprotein receptor (LDLR), LDLR (gene 3949)
Briefly: BSK_CASM3C_LDLR: BioMAP Diversity Plus: CASM3C Assay for Low-density lipoprotein receptor (LDLR) Biomarker Activity (AID 2283045).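 Further: LDLR protein level on the cell surface quantified by ELISA.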 The following applies: primary human coronary artery smooth muscle cells; actives raise or lower the signal.

Read-out in experiment [8]: Monocyte Chemoattractant Protein-1 (MCP1), CCL2 (gene 6347)
Briefly: BSK_CASM3C_MCP1: BioMAP Diversity Plus: CASM3C Assay for Monocyte Chemoattractant Protein-1 (MCP1) Biomarker Activity (AID 2283046).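 Further: MCP-1 level quantified by ELISA 24 h after dosing.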 The following applies: primary human coronary artery smooth muscle cells; actives raise or lower the signal.

Experiment [9] is described as follows: BSK_CASM3C_Proliferation: Cell Proliferation Assessment in the BioMAP Diversity Plus: CASM3C Assay (AID 2283047).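 Further: sulforhodamine B total protein stain as relative cell number at 560 nm; sub-confluent cells exposed 48 h before staining; fitted both ways against DMSO so gain or loss of cell number.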 The following applies: primary human coronary artery smooth muscle cells.
Read-out in experiment [10]: Monokine induced gamma interferon (MIG), CXCL9 (gene 4283)
The experiment can be described thus: BSK_CASM3C_MIG: BioMAP Diversity Plus: CASM3C Assay for Monokine induced gamma interferon (MIG) Biomarker Activity (AID 2283048).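 Further: MIG protein level measured by ELISA.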 The following applies: primary human coronary artery smooth muscle cells; actives raise or lower the signal.

Read-out in experiment [11]: serum amyloid A (SAA), SAA1 (gene 6288)
The experiment can be described thus: BSK_CASM3C_SAA: BioMAP Diversity Plus: CASM3C Assay for serum amyloid A (SAA) Biomarker Activity (AID 2283049).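 Further: SAA protein level quantified by ELISA.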 The following applies: primary human coronary artery smooth muscle cells; actives raise or lower the signal.

The nature of experiment [12]: BSK_CASM3C_SRB: Viability Assessment in the BioMAP Diversity Plus: CASM3C Assay (AID 2283050).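 Further: total protein by SRB staining as cytotoxicity measure in parallel cultures; cells exposed to compound for 24 h.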 The following applies: primary human coronary artery smooth muscle cells.
Read-out in experiment [13]: Thrombomodulin, THBD (gene 7056)
The experiment can be described thus: BSK_CASM3C_Thrombomodulin: BioMAP Diversity Plus: CASM3C Assay for Thrombomodulin Biomarker Activity (AID 2283051).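 Further: thrombomodulin protein level measured by ELISA 24 h after dosing.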 Particulars: primary human coronary artery smooth muscle cells; actives raise or lower the signal.

Read-out in experiment [14]: Tissue Factor, F3 (gene 2152)
The experiment can be described thus: BSK_CASM3C_TissueFactor: BioMAP Diversity Plus: CASM3C Assay for Tissue Factor Biomarker Activity (AID 2283052).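 Further: cell surface tissue factor protein level read by ELISA.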 The following applies: primary human coronary artery smooth muscle cells; actives raise or lower the signal.

Read-out in experiment [15]: Interferon-gamma inducible Protein 10 (IP10), CXCL10 (gene 3627)
Briefly: BSK_hDFCGF_IP10: BioMAP Diversity Plus: hDFCGF Assay for Interferon-gamma inducible Protein 10 (IP10) Biomarker Activity (AID 2283053). Particulars: primary human foreskin fibroblasts; actives raise or lower the signal. The gist of the method:
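Chemical-treated human skin fibroblasts (primary) were sampled at 24 h for IP-10 by ELISA. Both increases and decreases relative to DMSO were scored.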

Read-out in experiment [16]: Urokinase-type plasminogen activator receptor (uPAR), PLAUR (gene 5329)
The experiment can be described thus: BSK_CASM3C_uPAR: BioMAP Diversity Plus: CASM3C Assay for Urokinase-type plasminogen activator receptor (uPAR) Biomarker Activity (AID 2283054).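 Further: cell-surface uPAR protein level quantified by ELISA.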 Particulars: primary human coronary artery smooth muscle cells; actives raise or lower the signal.

Read-out in experiment [17]: Vascular cell adhesion molecule 1 (VCAM1), VCAM1 (gene 7412)
The experiment can be described thus: BSK_CASM3C_VCAM1: BioMAP Diversity Plus: CASM3C Assay for Vascular cell adhesion molecule 1 (VCAM1) Biomarker Activity (AID 2283055).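 Further: VCAM-1 protein level quantified by ELISA on the cells.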 Particulars: primary human coronary artery smooth muscle cells; actives raise or lower the signal.

Read-out in experiment [18]: Collagen III, COL3A1 (gene 1281)
Briefly: BSK_hDFCGF_CollagenIII: BioMAP Diversity Plus: hDFCGF Assay for Collagen III Biomarker Activity (AID 2283056). Particulars: primary human foreskin fibroblasts; actives raise or lower the signal. In a few lines: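 ELISA readout of Collagen III in human dermal (foreskin) fibroblasts, taken 24 h post-treatment. Gain or loss relative to DMSO vehicle fitted in both directions.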

Read-out in experiment [19]: Epidermal growth factor receptor (EGFR), EGFR (gene 1956)
Briefly: BSK_hDFCGF_EGFR: BioMAP Diversity Plus: hDFCGF Assay for Epidermal growth factor receptor (EGFR) Biomarker Activity (AID 2283057). The following applies: primary human foreskin fibroblasts; actives raise or lower the signal. In a few lines:
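Cell-based multiplexed assay in primary human foreskin fibroblasts. EGFR is read by ELISA 24 h after treatment and compared with DMSO controls.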

Read-out in experiment [20]: Interleukin-8 (IL8), CXCL8 (gene 3576)
Briefly: BSK_hDFCGF_IL8: BioMAP Diversity Plus: hDFCGF Assay for Interleukin-8 (IL8) Biomarker Activity (AID 2283058). The following applies: primary human foreskin fibroblasts; actives raise or lower the signal. In a few lines:
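IL-8 levels read by ELISA at 24 hours after dosing human skin fibroblast cultures. Parallel SRB staining assessed overt cytotoxicity, and gain or loss of signal was fitted against DMSO control.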

Where a structure was tested more than once in an assay, its records may differ in their call. Calls of active or inactive are those of the source. How the source made its calls: active means hit-call score of the fitted dose curve at least 0.9, where 1 is the maximum; inactive means score below 0.9.

Consider `CC(Oc1ccc(Cl)cc1Cl)C(=O)O` (stereo unspecified), for which the outcome in [1], in experiment [2], in [3], in [4], in experiment [5] and in experiment [6] was inactive. Moreover, the result in [7], in experiment [8], in experiment [9], in experiment [10], in experiment [11] and in [12] was inactive. Moreover, the result in experiment [13], in [14], in experiment [15], in experiment [16], in experiment [17] and in [18] was inactive. The outcome in experiment [19] and in experiment [20] was inactive.
For `CCOc1cc(Oc2ccc(C(F)(F)F)cc2Cl)ccc1[N+](=O)[O-]`, the result in [1], in [2], in experiment [3], in [4], in [5] and in experiment [6] was inactive. For the same compound, the result in experiment [7], in experiment [8], in experiment [10], in experiment [11], in experiment [12] and in experiment [13] was inactive. Further, the outcome in experiment [14], in [16], in experiment [17] and in experiment [20] was inactive. Also, the half-maximal activity concentration (AC50) in experiment [9] was 20 µM (active); in experiment [15], 6.48 µM (active); in experiment [18], 12.9 µM (active); in [19], 14.2 µM (active).
With `CON(C)C(=O)Nc1ccc(Cl)c(Cl)c1`, the result in experiment [1], in experiment [2], in experiment [3], in experiment [4], in experiment [5] and in [6] was inactive. Also, the outcome in [7], in [8], in experiment [9], in [10], in experiment [11] and in experiment [12] was inactive. Further, the outcome in experiment [13], in experiment [14], in [15], in [16], in [17] and in experiment [18] was inactive. The result in experiment [19] and in [20] was inactive.
With `COc1cnc(OC)n2nc(NS(=O)(=O)c3c(OCC(F)F)cccc3C(F)(F)F)nc12`, the result in experiment [1], in [2], in experiment [3], in experiment [4], in [5] and in experiment [6] was inactive. Besides, the result in experiment [7], in experiment [8], in [9], in experiment [10], in experiment [11] and in experiment [12] was inactive. For the same compound, the result in [13], in experiment [14], in experiment [15], in experiment [16], in [17] and in [18] was inactive. For the same compound, the outcome in experiment [19] and in experiment [20] was inactive. The half-maximal activity concentration (AC50) in [7] is 16.8 µM (active).
For `COC(=O)c1ccccc1C(=O)OC`, the result in [1], in [2], in [3], in [4], in experiment [5] and in experiment [6] was inactive. Further, the outcome in experiment [7], in [8], in experiment [9], in experiment [10], in experiment [11] and in [12] was inactive. Also, the result in experiment [13], in [14], in experiment [15], in experiment [16], in experiment [17] and in experiment [18] was inactive. The result in [19] and in experiment [20] was inactive.
Regarding `C#CCOS(=O)OC1CCCCC1Oc1ccc(C(C)(C)C)cc1` (stereo unspecified), the AC50 in experiment [1] is 20 µM (active); in experiment [3] it was 13.2 µM (active); in [5] it was 9.71 µM (active); in [6], 27 µM (active); in experiment [8], 29.8 µM (active); in [9], 16.5 µM (active). Moreover, the AC50 in experiment [11] was 5.32 µM (active); in experiment [12], 20 µM (active); in experiment [13], 5.22 µM (active); in experiment [15], 7.97 µM (active); in experiment [16], 11.2 µM (active); in [18], 1.27 µM (active). The AC50 in experiment [20] was 15.3 µM (active). Moreover, the outcome in experiment [2], in experiment [4], in experiment [7], in [10], in experiment [14] and in experiment [17] was inactive. The outcome in [19] was inactive.

In general, AC50 refers to the concentration giving half of the maximal activity seen.
